PubChem BioAssay AID743327 (National Center for Advancing Translational Sciences (NCATS), 2014)
Calls of active or inactive are those of the source. Calls follow the shape of the full dose curve.

Assay: qHTS profiling of Chloroquine Analogs as inhibitors of Plasmodium falciparum (HB3) proliferation
Settings: P. falciparum HB3 proliferation; series mostly up to 28.7 µM; activity change, negative = inhibition: at the top concentration
Text: Plasmodium falciparum is a virulent malarial parasite that kills 1-2 million people worldwide each year. Transmitted by mosquitoes, the sporozoite form of the parasite enters the blood stream to infect hepatocytes, where they become merozoites that infect red blood cells (erythrocytes). Within erythrocytes, merozoites begin a […] cycle of growth and division, after which the parasite is released to infect new red blood cells. Gametocytes, which form within erythrocytes as well, circulate in the bloodstream and are ingested by the mosquito, thereby completing the life cycle. To profile malarial isolates for differential chemical responses and to identify inhibitors of malarial growth, an assay that measures P. falciparum growth and replication within erythrocytes was employed. This assay uses a DNA binding fluorescent dye (SYBR Green) to detect parasite DNA following cell lysis. Because mature erythrocytes lack DNA, only Plasmodium-derived DNA is detected.
The SYBR Green viability assay was adapted from a method described previously (Plouffe et al., 2008). For screening 3 ul culture medium was dispensed into 1536 well black clear bottom plates (Aurora Biotechnologies) using a Multidrop Combi (Thermo Fisher Scientific Inc.), 23 nL compounds in DMSO were added by a pin tool (Kalypsys), and 5 ul of erythrocytes infected with P. falciparum (0.3% parasitemia, 2.5% hematocrit final concentration) were added. The plates were incubated at 37 C in a humidified incubator in 5% CO2 for 72 h, and 2 ul lysis buffer (20 mM Tris HCl, 10 mM EDTA, 0.16% saponin, 1.6% triton X, 10X SYBR Green I supplied as 10,000X […] by Invitrogen) was added to each well. The plates were mixed for 25 sec with gentle shaking and incubated overnight at room temperature in the dark. The following morning, fluorescence intensity at 485(14) nm excitation and 535(25) nm emission wavelengths was measured on an EnVision (Perkin Elmer) plate reader. Plate reads were normalized relative to the control inhibitor (0.29 uM artemisinin) and vehicle (DMSO) wells present on each plate and then corrected by an algorithm using vehicle-only control plates at the beginning and end of the compound plate stack.
With `CNC(=O)c1cc(Oc2ccc(NC(=O)Nc3ccc(Cl)c(C(F)(F)F)c3)cc2)ccn1` the Potency was 4210 nM (active).
For `CNCCCCOc1ccccc1Cc1ccccc1`, the “activity change, negative = inhibition” value was -79% (inactive).
In the case of `C[C@@H]1[C@@H](CC(C[C@H]2O[C@@H]3O[C@]4(C)CC[C@@H]5[C@H](C)CC[C@@H]([C@H]2C)[C@@]35OO4)C(=O)NCc2ccc(F)cc2)O[C@@H]2O[C@]3(C)CC[C@H]4[C@H](C)CC[C@@H]1[C@@]24OO3` (stereo not given in full), the “activity change, negative = inhibition” value was -102% (inactive).
In the case of `CC[C@@H](C)[C@H]1O[C@]2(CC[C@H]1C)C[C@@H]1C[C@@H](CC=C(C)[C@@H](O[C@H]3C[C@H](OC)[C@@H](O[C@H]4C[C@H](OC)[C@@H](O)[C@H](C)O4)[C@H](C)O3)[C@@H](C)C=CC=C3CO[C@@H]4[C@H](O)C(C)=C[C@@H](C(=O)O1)[C@]34O)O2`, the “activity change, negative = inhibition” value was -102% (inactive).
For `Cn1cncc1[C@@](N)(c1ccc(Cl)cc1)c1ccc2c(c1)c(-c1cccc(Cl)c1)cc(=O)n2C`, the “activity change, negative = inhibition” value was -100% (inactive).
For `CN1C[C@H](C(=O)N[C@]2(C)O[C@@]3(O)[C@@H]4CCCN4C(=O)[C@H](Cc4ccccc4)N3C2=O)C[C@@H]2c3cccc4[nH]cc(c34)C[C@H]21`, the Potency was 530 nM (active).
For `COc1cc(NC(C)CCCN)c2ncccc2c1` (stereo not given), the Potency was 804 nM (active).
For `CCN(CC)CCOCCOC(=O)C(CC)(CC)c1ccccc1`, the “activity change, negative = inhibition” value was -29.4% (inactive).
In the case of `CC(=O)O[C@@]12CO[C@@H]1C[C@H](O)[C@@]1(C)C(=O)[C@H](O)C3=C(C)[C@@H](OC(=O)[C@H](O)[C@@H](NC(=O)OC(C)(C)C)c4ccccc4)C[C@@](O)([C@@H](OC(=O)c4ccccc4)[C@H]21)C3(C)C`, the Potency was 9.4 nM (active).
With `C[C@H]1[C@@H](OC(=O)CCC(=O)O)O[C@@H]2OC3(C)CC[C@H]4[C@H](C)CC[C@@H]1[C@@]24OO3` the Potency was 3 nM (active).
For `COc1cccc(CCc2ccccc2OCC(CN(C)C)OC(=O)CCC(=O)O)c1` (stereo not given), the Potency was 2980 nM (active).
In the case of `CC(CNC1CCCCC1)OC(=O)c1ccccc1` (stereo not given), the “activity change, negative = inhibition” value was -7.06% [at 14.2 µM] (inactive).
In the case of `Cc1nc2c(C#N)cccc2n1-c1ccc(C(=O)NC2CC2)s1`, the Potency was 23.7 nM (active).
With `CCOc1ccccc1O[C@H](c1ccccc1)[C@H]1CNCCO1` the “activity change, negative = inhibition” value was 154% (inactive).
For `C[C@H]1c2cccc(O)c2C(O)=C2C(=O)[C@]3(O)C(O)=C(C(N)=O)C(=O)[C@@H](N(C)C)[C@@H]3[C@@H](O)[C@@H]21`, the Potency was 8410 nM (active).
With `CCOc1ccc(F)cc1C1(O)C(N)=Nc2ccc(Cl)cc21` (stereo not given) the “activity change, negative = inhibition” value was 136% (inactive).
For `CN(C)CCOC(c1ccccc1)c1ccccc1`, the “activity change, negative = inhibition” value was -20.8% (inactive).
For `C[C@@H]1CC[C@H]2[C@@H](C)C(=O)O[C@@H]3OC4(C)CC[C@@H]1C32OO4` (stereo not given in full), the “activity change, negative = inhibition” value was -99.5% [at 57.5 µM] (inactive).
With `CN(C)CC/C=C1\c2ccccc2COc2ccccc21` the Potency was 2540 nM (active).
In the case of `CN([C@@H](Cc1ccc(OS(=O)(=O)c2cccc3cnccc23)cc1)C(=O)N1CCN(c2ccccc2)CC1)S(=O)(=O)c1cccc2cnccc12`, the “activity change, negative = inhibition” value was -101% (inactive).
With `C#C[C@]1(O)CC[C@@H]2[C@H]3CCC4=CC(=O)CC[C@H]4[C@H]3C(=C)C[C@@]21CC` the Potency was 749 nM (active).
With `O[C@H](c1cc(C(F)(F)F)nc2c(C(F)(F)F)cccc12)[C@H]1CCCCN1` the “activity change, negative = inhibition” value was -98.4% [at 14.2 µM] (inactive).
With `CN1CCN(CCCN2c3ccccc3Sc3ccc(S(=O)(=O)N(C)C)cc32)CC1` the Potency was 716 nM (active).
In the case of `Clc1ccc(COC(Cn2ccnc2)c2ccc(Cl)cc2Cl)c(Cl)c1` (stereo not given), the “activity change, negative = inhibition” value was -98.6% [at 14.2 µM] (inactive).
In the case of `C=Cc1c(C)c2cc3nc(cc4[nH]c(cc5nc(cc1[nH]2)C(C)=C5CCC(=O)OC)c(CCC(=O)O)c4C)[C@@]1(C)C3=CC=C(C(=O)OC)[C@H]1C(=O)OC`, the “activity change, negative = inhibition” value was -98.4% [at 14.2 µM] (inactive).
In the case of `C/C(=C\c1csc(C)n1)[C@@H]1C[C@@H]2O[C@]2(C)CCC[C@H](C)[C@H](O)[C@@H](C)C(=O)C(C)(C)[C@@H](O)CC(=O)O1`, the “activity change, negative = inhibition” value was -97.6% (inactive).
In the case of `Cc1cccc(C)c1NC(=O)C(C)N` (stereo not given), the “activity change, negative = inhibition” value was 140% [at 14.2 µM] (inactive).
For `O=C(Nc1ccc(Cl)cc1)Nc1ccc(Cl)c(Cl)c1`, the Potency was 2110 nM (active).
For `CC[C@H]1OC(=O)[C@H](C)[C@@H](O[C@H]2C[C@@](C)(OC)[C@@H](O)[C@H](C)O2)[C@H](C)[C@@H](O[C@@H]2O[C@H](C)C[C@H](N(C)C)[C@@H]2O)[C@](C)(O)C[C@@H](C)CN(C)[C@H](C)[C@@H](O)[C@]1(C)O`, the Potency was 9430 nM (active).
For `CCN(CC)CCOc1ccc2c(=O)c3ccc(Cl)cc3n(CCN(CC)CC)c2c1`, the Potency was 530 nM (active).
In the case of `C[C@@H]1[C@@H](CC(C[C@H]2O[C@@H]3O[C@]4(C)CC[C@@H]5[C@H](C)CC[C@@H]([C@H]2C)[C@@]35OO4)C[S+](=O)([O-])c2ccc(COC(=O)N(C)C)cc2)O[C@@H]2O[C@]3(C)CC[C@H]4[C@H](C)CC[C@@H]1[C@@]24OO3` (stereo not given in full), the Potency was 6.7 nM (active).
In the case of `CCCC(=O)O[C@]1(C(=O)CCl)[C@H](C)C[C@@H]2[C@H]3CCC4=CC(=O)C=C[C@]4(C)[C@@]3(F)C(=O)C[C@@]21C`, the “activity change, negative = inhibition” value was 133% (inactive).
For `CC(C)N=C(N)N=C(N)Nc1ccc(Cl)cc1`, the Potency was 29.8 nM (active).
With `C[C@@H]1[C@@H](C(=O)C[C@H]2O[C@@H]3O[C@]4(C)CC[C@@H]5[C@H](C)CC[C@@H]([C@H]2C)[C@@]35OO4)O[C@@H]2O[C@]3(C)CC[C@H]4[C@H](C)CC[C@@H]1[C@@]24OO3` the “activity change, negative = inhibition” value was -101% (inactive).
With `CN(C)c1ccc2nc3ccc(=[N+](C)C)cc-3sc2c1` the Potency was 4.9 nM (active).
